TWEAK Fn14 block = inhibitors of TWEAK-Fn14 signaling, primary screen, luciferase reporter cells, uHTS. TWEAK-stimulated Fn14 reporter cells, luciferase luminescence, 8 h. inhibition, % at 10 µM. hit rate 2% among 360,000. AID 1159606, 2016; in the data active = inhibition above about 50%
LGR2 inh = inhibitors of bursicon-induced LGR2 CRE-luciferase signal, primary screen, cell-based, HEK293, CRE-luciferase reporter, bursicon stimulation; hit rate 0.35% among 380,000; inhibition, % at 9.99 µM; Drosophila bursicon receptor LGR2 (rickets); AID 720647, 2013; bursicon-stimulated, 4 h;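 active = drop in luminescence signal, shown as inhibition above about 50% in the replicate tests, limit read from the data, passing the limit was not always enough; inconclusive = probably only some replicates passing the limit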;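 also: agonist challenge used bursicon conditioned medium at about half maximal strength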
HSP90 refold inh = HSP90 inhibitors, primary screen, cell lysate, luminescence; Heat shock protein HSP 90 (rabbit reticulocyte lysate; luciferase refolding); Rabbit reticulocyte lysate, luciferase refolding luminescence, 3 h; inhibition, % at 5.6 µM; hit rate 0.91% among 290,000; AID 1789, 2009;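 active = inhibition above the screen-wide mean plus 3 SD, computed separately per campaign, cut at about 16% in these data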;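 also: 0% = DMSO wells and 100% = 60 µM geldanamycin wells; inhibitors lower the luminescence because luciferase stays unfolded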
TROY signal inh = inhibitors of TROY-driven NF-kB signaling, primary screen, Q293 LMP1-TROYcd cells, NF-kB luciferase, uHTS | AID 1347056, 2019 | inhibition, % at 10 µM | Q293 LMP1-TROYcd NF-kB luciferase reporter, 4 h | hit rate 0.98% among 360,000;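 active = compounds whose plate-normalised and pattern-corrected inhibition of the luciferase reporter signal at the single screening dose is 50% or more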
An asterisk follows results filed as active; ? = inconclusive; . = not tested or not shown; ! = not active in a repeat. Sampled rows, rich in hits. Any-hit rate of the full collection: about 2.2%.

SMILES | TWEAK Fn14 block | LGR2 inh | HSP90 refold inh | TROY signal inh
CC(=O)c1cccc(NC(=O)C2Cc3c(-c4ccccc4Oc4ccccc4)ccnc3O2)c1 (stereo not given) | 51.4* | 39.6 | . | 47.6
CN1OC[C@@H]2CN[C@H](c3ccc(-c4cc5ccccc5o4)cc3)C[C@@H]21 | 106.4* | . | . | 90.3*
CCn1c(/C=C/c2cc(Br)ccc2O)nc2ccccc2c1=O | 62.7* | 30.1 | -4.6 | 47.0
O=C(Nc1ccccc1F)c1coc(=O)c(Br)c1 | -2.5 | -55.1 | 5.2 | -17.8
CCCC(=O)Nc1ccc2c(c1)C(=O)N(C)C[C@@H](OC)[C@H](C)CN(Cc1ccncc1)[C@@H](C)CO2 | . | -3.6 | . | .
CCOCCCNC(=O)Cn1cnc2c(cnn2-c2ccc(C)c(C)c2)c1=O | 108.0* | -6.2 | -0.1 | -1.9
Cc1ccc(S(=O)(=O)N2CCCCC2)cc1NC(=O)c1ccc2c(=O)n3c(nc2c1)CCCCC3 | . | 66.9* | 2.8 | .
Cc1ccnc(NC(=O)COc2ccccc2[N+](=O)[O-])c1 | 51.0* | -4.7 | 0.8 | 6.8
CCCNC(=O)N[C@@H]1C=C[C@@H](CC(=O)NC2CCCCC2)O[C@@H]1CO | . | -14.7 | . | .
O=C(NC1CCCC1)N1CCCCN2[C@H](C1)[C@H](c1ccc(/C=C/c3ccccc3)cc1)[C@@H]2CO | . | 16.8 | . | .
CSc1ncc(Cl)c(C(=O)Nc2ccc(C)c(C)c2)n1 | -10.3 | 3.8 | -4.0 | -12.8
Cc1ccc(NC(=O)/C(Cl)=C\c2ccccc2)cc1 | 42.4 | 40.5 | . | -4.7
CCOC(=O)[C@]12CCCC=C1N(Cc1cccc3ccccc13)C(=O)[C@H](CC(=O)NCc1ccc(OC)c(OC)c1)C2 | 37.8 | 39.8* | . | 37.1
c1cc(-c2cnc3cccnn23)c2cccnc2c1 | 61.4* | . | . | 35.8
COc1cccc(C(=O)NCCC2=CCCCC2)c1 | 51.0* | . | 9.4 | -3.2
COc1ccc(-c2ccc(NC(=O)c3ccco3)cc2)nn1 | 76.8* | 66.4* | . | 43.3
COc1ccc(C(=O)OCC(=O)c2c[nH]c3ccccc23)c(OC)c1 | 0.8 | -28.2 | . | -25.1
COCC(=O)N(C)C[C@H]1Oc2cc(C3=CCCCC3)ccc2S(=O)(=O)N([C@H](C)CO)C[C@@H]1C | . | -3.2 | . | .
S=C(NCCNC(=S)Nc1ccccc1Cl)Nc1ccccc1Cl | -10.7 | -0.2 | -5.6 | 12.4
Cc1ccccc1-c1ccc([C@H]2[C@@H](CO)N3CCCCN(C(=O)Nc4ccc(F)cc4)C[C@H]23)cc1 | . | -12.1 | . | .
Cc1cnc(NC(=O)C2CC(=O)N(c3cccc(Cl)c3)C2)s1 (stereo not given) | 43.2 | 79.1* | -0.3 | 15.4
COc1cc(CNc2ncnc3c2[nH]c2ccc(C)cc23)cc(OC)c1 | 23.9 | 23.3 | 0.3 | 50.5*
O=C(CN1C(=O)c2ccccc2S1(=O)=O)c1ccc(F)cc1 | 90.8* | 74.5* | 2.0 | 73.4*
COc1ccc(-c2cn[nH]c2-c2ccc(OCc3ccc([N+](=O)[O-])cc3)cc2O)cc1 | 77.5* | 42.1 | 2.9 | 37.7
N#Cc1cccc(NC(=O)COC(=O)c2cc(S(=O)(=O)Nc3ccccc3Cl)ccc2O)c1 | -9.2 | -1.4 | . | 48.1
SMILES | TWEAK Fn14 block | LGR2 inh | HSP90 refold inh | TROY signal inh
CO[C@@H]1CN(C)C(=O)c2cc(NC(C)=O)ccc2OC[C@H](C)NC[C@H]1C | . | 5.9 | . | .
CCCc1nnc(NC(=O)c2nc(S(=O)(=O)Cc3ccc(C)cc3)ncc2Cl)s1 | 95.0* | -14.7 | 4.7 | 62.0*
Cc1noc(C)c1S(=O)(=O)Nc1ccc2c(c1)C(=O)N([C@@H](C)CO)C[C@H](C)[C@@H](CN(C)S(C)(=O)=O)O2 | . | -4.4 | . | .
COCC(=O)N1CC2(CCN(C(=O)CN3CCOCC3)CC2)c2c([nH]c3cc(OC)ccc23)[C@H]1CO | . | -12.1 | . | .
COc1ccc2oc(C(=O)NCCc3ccccc3)c(C)c2c1 | 81.6* | ? | . | 70.4*
CO[C@H]1CN(C)C(=O)c2cc(NC(=O)CC(F)(F)F)ccc2OC[C@@H](C)NC[C@@H]1C | . | 10.0 | . | .
CO[C@H]1CN(C)C(=O)c2ccc(NC(=O)C3CCOCC3)cc2OC[C@H](C)N(CC2CC2)C[C@H]1C | . | 6.5 | . | .
O=C(Nc1sc2c(c1C(=O)O)CCCCC2)c1ccco1 | 55.5* | . | 8.0 | 0.7
Cc1ccc(Nc2nc(-c3sc(C)nc3C)cs2)cc1 | 18.8 | -38.5 | -1.2 | -8.2
COc1ccc2c3c(n(C)c2c1)[C@H](CO)N(S(C)(=O)=O)CC31CCN(CC2CCCC2)CC1 | . | -14.2 | . | .
COc1cccc(S(=O)(=O)Nc2ccc3c(c2)OCCO3)c1 | 76.3* | 0.3 | 4.9 | 52.1*
Cc1[nH]c2ccccc2c1/C=C/c1nc2ccccc2c(=O)n1CCO | 13.4 | 35.3 | -7.3 | 55.3*
COc1ccc(NC(=O)Nc2ccc3c(c2)C(=O)N([C@H](C)CO)C[C@@H](C)[C@@H](CN(C)C(=O)CCC(F)(F)F)OCCCC[C@H](C)O3)cc1 | . | 25.3 | . | .
COc1ccc(N(CC(=O)NCCSCc2ccccc2C)S(=O)(=O)c2ccccc2)cc1 | 26.7 | 14.4 | 5.3 | 76.4*
ClC(Cl)(c1nnnn1-c1ccccc1)c1nnnn1-c1ccccc1 | 18.1 | -9.5 | -4.4 | 59.2*
C[C@@H]1CN([C@H](C)CO)C(=O)Cc2cc(NS(=O)(=O)c3ccccc3)ccc2O[C@H]1CN(C)C(=O)Nc1cccc2ccccc12 | . | 17.4 | . | .
C=CCn1c(CSCc2ccc(Cl)cc2)nnc1SCC(=O)NCc1ccccc1 | 24.5 | 8.5 | 2.9 | 15.0
O=C(NC1CC1)C1=C[C@@H](c2ccc(Br)cc2)C[C@@H](OCCCCO)O1 | 16.0 | . | -2.0 | 50.5*
COCC(=O)Nc1ccc2c(c1)OC[C@@H](C)N(C(=O)C1CCCC1)C[C@H](C)[C@@H](OC)CN(C)C2=O | . | 3.1 | . | .
CCOc1ccc(-c2ccc(SC)nn2)cc1 | -15.0 | 99.1* | 73.1* | 75.2*
COc1ccc(C(=O)NCC(=O)Nc2ccccc2)cc1OC | 59.4* | . | -6.2 | .
CC(=O)NCCc1ccc(C(=O)COC(=O)C2CCCCC2)cc1 | 89.6* | 77.4* | . | 85.8*
COc1ccccc1-c1cnc2c(c1)C(=O)N([C@@H](C)CO)C[C@@H](C)[C@@H](CN(C)Cc1ccc(F)cc1)O2 | . | 6.2 | . | .
C[C@H](CO)N1C[C@H](C)[C@@H](CN(C)Cc2ccccc2)Oc2ncc(/C=C/c3ccccc3)cc2C1=O | . | 18.6 | . | .
O=C(CCl)N(Cc1cc(=O)[nH]c2ccccc12)c1ccccc1 | 81.5* | 33.8 | 2.4 | 8.5
O=C(CNC(=O)OCc1ccccc1)NCC(=O)NC(Cc1c[nH]c2ccccc12)C(=O)O (stereo not given) | -0.8 | -6.3 | . | 50.9*
CNC(=O)C[C@@H]1CC[C@H]2[C@H](COc3ccc(NC(=O)Nc4ccccc4F)cc3C(=O)N2C)O1 | . | 5.9 | . | .
O=C(COc1ccc(Cl)cc1Cl)Nc1ccccc1F | 54.6* | -38.8 | . | -7.0
